Calls of active or inactive are those of the source.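 How the source made its calls: active means average half-effect concentration of 10 µM or less in every one of the four cell panels; inactive means the rest.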
The compounds below were run on HL-1 (assay: cardiomyocyte survival under oxidative or metabolic stress – cell-based, panel, H9c2 and HL-1, H2O2, 2-deoxyglucose, ATP luminescence, SAR follow-up (AID 651642;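 further: plate controls were H2O2 plus DMSO for no effect and cells kept without H2O2 for full effect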)). Conditions: H9c2/HL-1 cardiomyocyte H2O2 oxidative damage, mean of runs; activity: with H2O2, at 0.154 µM; outcome: with H2O2.
For `COc1ccccc1CN1C(=O)c2ccccc2N2C(=O)c3c(ccc(OC)c3OC)C12` (stereo not given), the activity was 1.25% (inactive).
In the case of `COc1cc(-c2cc(C(=O)Nc3cccc(C(C)=O)c3)c3ccccc3n2)cc(OC)c1OC`, the activity was -1.02% (active).
For `COc1cc(-c2cc(C(=O)Nc3cccc(C(=O)NCc4ccccc4)c3)c3ccccc3n2)cc(OC)c1OC`, the activity was 1.48% (active).
With `COc1cc(-c2cc(C(=O)Nc3cccc(C(=O)O)c3)c3ccccc3n2)cc(OC)c1OC` the activity was 1.9% (inactive).
With `COc1ccc2c(c1OC)C(=O)N1c3ccccc3C(=O)N(Cc3ccccc3)C21` (stereo not given) the activity was -5.45% (inactive).
For `COc1ccc2c(c1OC)C(=O)N1c3ccccc3C(=O)N(Cc3ccccn3)C21` (stereo not given), the activity was 1.21% (inactive).
For `CCOC(=O)c1cccc(NC(=O)c2cc(-c3cc(OC)c(OC)c(OC)c3)nc3ccc(F)cc23)c1`, the activity was 5.11% (active).
In the case of `COc1ccc2c(c1OC)C(=O)N1c3ccccc3C(=O)N(Cc3ccncc3)C21` (stereo not given), the activity was 0.0397% (inactive).
For `COc1cc(-c2cc(C(=O)NCC(=O)Nc3ccc(C(C)=O)cc3)c3cc(F)ccc3n2)cc(OC)c1OC`, the activity was 1.92% (active).
`CCOC(=O)c1cccc(NC(=O)CNC(=O)c2cc(-c3cc(OC)c(OC)c(OC)c3)nc3ccc(Br)cc23)c1` was tested, and the activity was -0.604% (active).
`COc1cc(-c2cc(C(=O)NCC(=O)Nc3cccc(C(C)=O)c3)c3cccc(Cl)c3n2)cc(OC)c1OC` was tested, and the activity was 8.31% (inactive).
In the case of `CCNC(=O)c1cccc(NC(=O)c2cc(-c3cc(OC)c(OC)c(OC)c3)nc3ccccc23)c1`, the activity was -0.0361% (active).
For `CCOC(=O)c1cccc(NC(=O)c2cc(-c3cc(OC)c(OC)c(OC)c3)nc3ccccc23)c1`, the activity was 0.2% (active).
For `COc1ccc2nc(-c3cc(OC)c(OC)c(OC)c3)cc(C(=O)NCC(=O)Nc3ccc(C(C)=O)cc3)c2c1`, the activity was -1.7% (active).
`CCOC(=O)c1cccc(NC(=O)CNC(=O)c2cc(-c3cc(OC)c(OC)c(OC)c3)nc3c(Cl)cccc23)c1` was tested, and the activity was -2.82% (inactive).
With `COc1cccc(CNC(=O)CNC(=O)c2cc(-c3cc(OC)c(OC)c(OC)c3)nc3ccccc23)c1` the activity was -2.04% (inactive).
In the case of `CCOC(=O)c1cccc(NC(=O)CNC(=O)c2cc(-c3cc(OC)c(OC)c(OC)c3)nc3ccccc23)c1`, the activity was -0.899% (inactive).
For `COC(=O)CNC(=O)c1cc(-c2cc(OC)c(OC)c(OC)c2)nc2ccccc12`, the activity was -2.8% (inactive).
With `COc1cc(-c2cc(C(=O)Nc3cccc(C(C)=O)c3)c3ccc(Cl)cc3n2)cc(OC)c1OC` the activity was -6.29% (active).
For `COC(=O)CNC(=O)c1cccc(NC(=O)c2cc(-c3cc(OC)c(OC)c(OC)c3)nc3ccccc23)c1`, the activity was -1.7% (active).

From PubChem BioAssay AID651642 (Sanford-Burnham Center for Chemical Genomics, 2012)
